# Potency and affinity values are given separately. Activity calls are given as the source filed them. Entries that show only a call come without a potency. The limit is not given here; nearly all actives have IC50 up to about 0.98 µM.
# Molecular target: Calcium-dependent protein kinase 1 (Plasmodium falciparum (isolate 3D7)) (UniProt P62344)
# Experiment: PfCDPK1 kinase inhibitors, biochemical, TCAMS library (AID 1159585);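 also: inhibitors leave more ATP so luminescence rises with inhibition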
# Conditions: recombinant PfCDPK1, Kinase-Glo ATP depletion luminescence
# Calcium-dependent protein kinase 1 (Plasmodium falciparum (isolate 3D7)), sequence (P62344 whole entry, looked up): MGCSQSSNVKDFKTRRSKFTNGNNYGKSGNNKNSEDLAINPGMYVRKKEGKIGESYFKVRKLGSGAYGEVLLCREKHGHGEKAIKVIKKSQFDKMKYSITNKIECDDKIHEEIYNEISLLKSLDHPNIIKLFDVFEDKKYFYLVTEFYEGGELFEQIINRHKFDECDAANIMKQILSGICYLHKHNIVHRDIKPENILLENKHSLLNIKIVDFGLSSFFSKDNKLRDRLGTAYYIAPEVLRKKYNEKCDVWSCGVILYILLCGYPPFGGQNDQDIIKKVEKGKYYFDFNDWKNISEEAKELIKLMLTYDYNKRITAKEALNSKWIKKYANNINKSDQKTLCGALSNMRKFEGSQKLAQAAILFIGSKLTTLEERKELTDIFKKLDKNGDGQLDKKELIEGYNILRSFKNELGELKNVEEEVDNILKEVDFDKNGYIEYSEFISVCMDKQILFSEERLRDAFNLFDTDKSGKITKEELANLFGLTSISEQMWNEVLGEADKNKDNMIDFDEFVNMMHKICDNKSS
row,Structure (SMILES),outcome
1,COCCNCc1ccc(-c2ccc(CN(C(=O)Nc3ccccc3)C3CCN(Cc4ccccc4)CC3)cc2)cc1,inactive
2,Cc1csc(-c2ccc3[nH]cc(C4=CCN(C)CC4)c3c2)n1,inactive
3,CCCCn1c(C)c(C(=O)OCC)c2cc(OC(C)=O)c(Br)cc21,inactive
4,Cc1csc(NC2=NCCN2)n1,inactive
5,O=[N+]([O-])c1ccc(Oc2c(Cl)cc(S(=O)(=O)NC3CCC(CN4CCC(c5c[nH]c6ccccc56)CC4)CC3)cc2Cl)c(Cl)c1 (stereo not given),inactive
6,CN1CC=C(c2c[nH]c3ccc(OCc4ccccc4)cc23)CC1,inactive
7,COc1ccc(CC(C)NCC(O)c2ccc(Cl)c(Cl)c2)cc1 (stereo not given),inactive
8,COC(=O)c1ccc(CC(C)NCC(O)c2ccccc2Cl)cc1 (stereo not given),inactive
9,Cc1cc(C(=O)NC2CCN(CC3(c4ccc(Cl)cc4)CCC3)CC2)on1,inactive
10,O=C(/C=C/c1cc(F)cc(C(F)(F)F)c1)N1CCC(CN2CCC(c3c[nH]c4ccccc34)CC2)CC1,inactive
11,CS(=O)(=O)Nc1ccc2[nH]cc(C3CCN(CC4CCC(NC(=O)/C=C/c5ccc(Cl)c(Cl)c5)CC4)CC3)c2c1 (stereo not given),inactive
12,c1ccc2c(NCCCCCCCCCNc3c4ccccc4nc4ccccc34)c3ccccc3nc2c1,inactive
13,CC(Cc1ccc(Oc2ccccc2)cc1)NCC(O)c1cccc(C(F)(F)F)c1 (stereo not given),inactive
14,COC(=O)/C=C/c1ccc(C[C@@H](C)NC[C@H](O)c2cccc(C(F)(F)F)c2)cc1,inactive
15,CC[C@H]1CN2CC[C@H]1C[C@H]2[C@H](O)c1cc(-c2ccccc2C)nc2ccc(OC)cc12,inactive
